# Experimental data taken from ChEMBL document CHEMBL3988442, “University of Dundee, Small-Polar-MMV Screening Library” (2021).
# Target: AMP-activated protein kinase, AMPK (Homo sapiens) (UniProt P54646+O43741+P54619+Q9UGJ0+Q9Y478+Q13131+Q9UGI9)
# Test: AMP-dependent Kinase enzyme assay. An in vitro enzyme assay that detects ADP turnover that is directly proportional to AMPK activity. This uses naive AMPK that is activated during the assay with MK-8722
# Type: functional
# Set-up: scale not given: direction of the effect not stated beside the values
# Settings: 30 µM
row,SMILES,Percent Effect
1,COC(=O)c1ncccc1N1CCCCC1,2.81%
2,CC(C)Cc1cc(C(=O)N2CCC(N3CCCC3)CC2)cc(O)n1,1.87%
3,COc1cc(NC2CCCN(c3ncccn3)C2)cc(OC)c1 (stereo not given),-64.1%
4,COC(=O)N1CCCCC1C(=O)N1CCN(c2ncccc2C)CC1 (stereo not given),-4.85%
5,O=C(Cc1ccc2c(c1)CCC2)NC1CCN(Cc2ccccc2)CC1,-0.352%
6,CS(=O)(=O)CCN1CCSCC1c1ccc(Cl)cc1 (stereo not given),-2.02%
7,Cc1cc(CNS(C)(=O)=O)ccc1N(C)C,1.62%
8,CO[C@@H]1CCC[C@@H](NC(=O)c2cccc(F)c2)[C@H]1O,10.3%
9,COCC1(C(=O)N[C@H]2CN(c3ccnc(C)c3)C[C@@H]2C2CC2)CCC1,-1.57%
10,C=C(C)Cn1nc(C)c(CN2CCN(C3CCCCC3)C(=O)C2)c1C,10.7%
11,Cc1ccc(Br)cc1C(=O)Nc1cc(C(N)=O)n(C)c1,0.519%
12,Cc1ccc(S(=O)(=O)N(CC2CCOC2)C2CC2)cc1N(C)C (stereo not given),-15%
13,CCc1ccc(CN2CCN(c3ccc(C#N)cc3)C(=O)C2)nc1,3.08%
14,Cc1ncn(CCNC(=O)Nc2ccc(F)c(Cl)c2)c(=O)c1C,2.03%
15,Cc1nc(C(NC(=O)CN(C)C(C)C)c2ccccc2F)no1 (stereo not given),-4.35%
16,COc1ccc(Cl)cc1C(C(=O)O)N1CCSCC1 (stereo not given),3.31%
17,C[C@@H](N)C(=O)N1CCC(c2[nH]ncc2-c2ccccc2)CC1,-8.89%
18,O=C1C(N2CCOCC2)CCCN1Cc1cccc(C(F)(F)F)c1 (stereo not given),5.78%
19,COCC(C)NC(=O)c1sccc1-n1cnnn1 (stereo not given),15.6%
20,O=C(NCCc1cc(N2CCOCC2)nc(N2CCCC2)n1)C1CC1,13.9%

row,SMILES,Percent Effect
1,Cc1ncoc1C(=O)N1CCOC(Cc2ccccc2)C1 (stereo not given),8.13%
2,Cc1ccnn1CCN1CCCC2(CCC(=O)N(C3CCCC3)C2)C1 (stereo not given),15.1%
3,Cc1ncsc1C(=O)OCCN1CCCCCC1=O,5.73%
4,Cc1c(CN2CCCCC2)c(O)n(CCO)c(=O)c1C#N,-415%
5,O=C(CCn1ccnn1)N1CCCC(n2cncn2)C1 (stereo not given),14.6%
6,Cc1cc(C)n(C2CN(Cc3nc4cc(Cl)ccc4n3C)C2)n1,3.42%
7,COc1ccccc1CCNC(=O)N(C)C(C)CS(C)(=O)=O (stereo not given),-5.38%
8,CC(C)c1nnc2n1CCN(Cc1ccc3c(c1)OCCO3)C2,3.43%
9,CC(=O)c1cnc(NCCCN2CCOCC2)nc1C,-7.41%
10,COc1ncccc1CNCc1cnc(N2CCOCC2)nc1,-1.53%
11,Cn1cnnc1C1CCCN(c2nc3ccccc3o2)C1 (stereo not given),-1.42%
12,Cc1c(Br)cccc1NC(=O)N(C)CCO,-2.37%
13,CC(C)N(C)S(=O)(=O)c1ccc2c(c1)CCN(C(=O)c1cscn1)C2,-3.43%
14,CCC1c2ccccc2CCN1CCNS(C)(=O)=O (stereo not given),-4.87%
15,COC(=O)c1ncccc1N1CCCC1,9.09%
16,CC(=O)Cn1c(C)cc(=O)c2cc(F)ccc21,10.5%
17,Cc1noc(CNc2cc3c(cc2Cl)NC(=O)CO3)n1,1.17%
18,CC1CCN(c2ncc(-c3ccccc3F)c(-c3nccn3C)n2)CC1,15.2%
19,CCN(C)C[C@@H]1CN(C(=O)c2cc(-c3ccc(F)cc3)n[nH]2)C[C@@H]1CO,9.6%
20,Cc1nc(C)c(C(=O)N2C[C@@H](C(=O)O)[C@H](C3CC3)C2)s1,7.29%
